Data from publication PMC7862700, “An all-to-all approach to the identification of sequence-specific readers for epigenetic DNA modifications on cytosine”.

Columns and labels:
Test in all cases: DAPPL (digital affinity profiling via proximity ligation, sequencing); 10 mM Tris-HCl pH 7.5, 50 mM NaCl, 1 mM DTT, 4% glycerol, room temperature, 30 min; GST-TFs on glutathione beads, 16-mer random dsDNA library, 0.1% formaldehyde crosslink after washing; high values mean tight binding
Conditions in all cases: protein: recombinant; tags: N-terminal GST; dsDNA, one strand shown
FLI1 = target: T1, FLI1 (Homo sapiens, UniProt Q01543 1-452)
T1 sequence: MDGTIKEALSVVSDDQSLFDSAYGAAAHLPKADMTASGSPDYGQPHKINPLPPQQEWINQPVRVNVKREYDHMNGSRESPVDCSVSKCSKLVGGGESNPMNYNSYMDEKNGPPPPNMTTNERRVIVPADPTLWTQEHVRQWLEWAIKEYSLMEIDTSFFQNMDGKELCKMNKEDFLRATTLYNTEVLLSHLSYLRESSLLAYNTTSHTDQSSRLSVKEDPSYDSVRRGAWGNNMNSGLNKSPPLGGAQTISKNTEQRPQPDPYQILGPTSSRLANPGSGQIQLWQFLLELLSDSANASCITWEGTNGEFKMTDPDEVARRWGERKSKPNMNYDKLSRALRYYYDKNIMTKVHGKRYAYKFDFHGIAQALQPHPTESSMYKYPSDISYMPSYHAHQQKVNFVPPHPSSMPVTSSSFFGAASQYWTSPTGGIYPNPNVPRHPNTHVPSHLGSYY
Method in brief: (§1)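 GST fusions of human transcription factors were expressed in yeast and captured with glutathione beads. Once given DNA barcodes and pooled alongside a tag-only sample, they were incubated for 30 min at room temperature with 200 nmole of a random double-stranded 16-mer DNA library in Tris/NaCl/DTT/glycerol buffer, then washed, crosslinked (0.1% formaldehyde), proximity-ligated, PCR-amplified and sequenced on an Illumina NextSeq500. The binding signal of each hexamer is its read frequency for a factor divided by its frequency for the tag-only sample.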

ELK1 = target: T2, ELK1 (Homo sapiens, UniProt P19419 1-428)
T2 sequence: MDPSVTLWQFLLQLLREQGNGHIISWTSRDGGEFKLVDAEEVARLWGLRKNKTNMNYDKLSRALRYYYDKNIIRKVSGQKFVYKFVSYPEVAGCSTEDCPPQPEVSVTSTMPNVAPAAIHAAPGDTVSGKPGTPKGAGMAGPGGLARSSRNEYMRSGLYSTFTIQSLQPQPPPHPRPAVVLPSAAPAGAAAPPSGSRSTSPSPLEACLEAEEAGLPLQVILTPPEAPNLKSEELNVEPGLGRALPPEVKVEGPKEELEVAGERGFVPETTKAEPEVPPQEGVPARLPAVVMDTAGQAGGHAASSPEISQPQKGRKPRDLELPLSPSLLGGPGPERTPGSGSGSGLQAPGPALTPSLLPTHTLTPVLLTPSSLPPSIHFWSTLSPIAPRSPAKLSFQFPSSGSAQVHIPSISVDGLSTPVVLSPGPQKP
Method in brief: as §1

GABPA = target: T3, GABPA (Homo sapiens, UniProt Q06546 1-454)
T3 sequence: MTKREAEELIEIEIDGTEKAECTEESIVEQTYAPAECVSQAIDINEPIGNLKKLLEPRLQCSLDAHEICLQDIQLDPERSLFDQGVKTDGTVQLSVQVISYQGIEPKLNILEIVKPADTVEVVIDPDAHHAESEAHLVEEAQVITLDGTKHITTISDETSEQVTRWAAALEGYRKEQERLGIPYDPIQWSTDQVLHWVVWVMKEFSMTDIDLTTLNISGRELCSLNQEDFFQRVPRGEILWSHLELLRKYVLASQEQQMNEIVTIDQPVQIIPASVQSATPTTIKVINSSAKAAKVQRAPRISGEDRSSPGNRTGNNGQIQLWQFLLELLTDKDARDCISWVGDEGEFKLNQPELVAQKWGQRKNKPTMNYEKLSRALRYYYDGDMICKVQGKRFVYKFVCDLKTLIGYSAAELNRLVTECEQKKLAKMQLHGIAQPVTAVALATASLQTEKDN
Method in brief: as §1

ERG = target: T4, ERG (Homo sapiens, UniProt P11308 1-479)
T4 sequence: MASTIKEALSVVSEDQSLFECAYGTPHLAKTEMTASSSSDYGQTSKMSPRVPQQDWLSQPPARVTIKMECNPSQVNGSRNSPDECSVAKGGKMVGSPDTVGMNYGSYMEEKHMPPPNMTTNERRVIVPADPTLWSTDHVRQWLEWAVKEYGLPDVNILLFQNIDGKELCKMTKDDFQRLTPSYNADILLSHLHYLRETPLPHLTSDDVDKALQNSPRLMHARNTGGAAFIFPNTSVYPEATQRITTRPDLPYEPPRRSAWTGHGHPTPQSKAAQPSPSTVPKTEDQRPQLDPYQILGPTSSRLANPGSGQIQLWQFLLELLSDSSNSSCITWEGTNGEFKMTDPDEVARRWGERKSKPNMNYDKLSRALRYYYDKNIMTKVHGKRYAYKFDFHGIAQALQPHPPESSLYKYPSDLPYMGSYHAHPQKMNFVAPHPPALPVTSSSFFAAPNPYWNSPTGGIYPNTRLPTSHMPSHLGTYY
Method in brief: as §1

ELF1 = ELF1 (Homo sapiens, UniProt P32519 1-619)
Chain of ELF1 (P32519 whole entry): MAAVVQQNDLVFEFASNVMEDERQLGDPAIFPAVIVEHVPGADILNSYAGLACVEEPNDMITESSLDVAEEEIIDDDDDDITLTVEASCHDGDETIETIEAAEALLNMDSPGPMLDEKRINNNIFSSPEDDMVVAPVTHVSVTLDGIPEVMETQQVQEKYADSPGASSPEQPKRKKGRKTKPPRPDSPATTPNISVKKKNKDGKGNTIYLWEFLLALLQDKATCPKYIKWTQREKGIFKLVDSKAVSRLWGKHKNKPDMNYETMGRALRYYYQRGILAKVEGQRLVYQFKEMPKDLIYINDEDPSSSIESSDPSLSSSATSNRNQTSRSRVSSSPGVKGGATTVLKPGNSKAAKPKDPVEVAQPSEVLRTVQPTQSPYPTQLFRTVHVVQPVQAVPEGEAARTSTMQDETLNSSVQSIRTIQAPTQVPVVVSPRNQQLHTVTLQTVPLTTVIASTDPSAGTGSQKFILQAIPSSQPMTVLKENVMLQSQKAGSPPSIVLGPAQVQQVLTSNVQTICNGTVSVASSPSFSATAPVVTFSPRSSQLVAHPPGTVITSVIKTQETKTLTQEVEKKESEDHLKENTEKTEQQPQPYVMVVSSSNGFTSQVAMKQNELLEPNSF
Method in brief: as §1

EHF = target: T5, EHF (Homo sapiens, UniProt Q9NZC4 1-300)
T5 sequence: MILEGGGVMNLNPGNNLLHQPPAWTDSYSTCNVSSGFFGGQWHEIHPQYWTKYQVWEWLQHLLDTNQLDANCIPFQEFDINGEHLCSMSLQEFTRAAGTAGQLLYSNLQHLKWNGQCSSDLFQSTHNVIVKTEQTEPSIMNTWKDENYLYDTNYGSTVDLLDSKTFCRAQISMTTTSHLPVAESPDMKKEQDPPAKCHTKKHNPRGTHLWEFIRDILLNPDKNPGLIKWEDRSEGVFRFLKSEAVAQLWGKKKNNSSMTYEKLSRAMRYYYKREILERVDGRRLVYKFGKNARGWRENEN
Method in brief: as §1

SPI1 = SPI1 (Homo sapiens, UniProt P17947 1-270)
Method in brief: as §1

SPIB = SPIB (Homo sapiens, UniProt Q01892 1-262)
Chain of SPIB (Q01892 whole entry): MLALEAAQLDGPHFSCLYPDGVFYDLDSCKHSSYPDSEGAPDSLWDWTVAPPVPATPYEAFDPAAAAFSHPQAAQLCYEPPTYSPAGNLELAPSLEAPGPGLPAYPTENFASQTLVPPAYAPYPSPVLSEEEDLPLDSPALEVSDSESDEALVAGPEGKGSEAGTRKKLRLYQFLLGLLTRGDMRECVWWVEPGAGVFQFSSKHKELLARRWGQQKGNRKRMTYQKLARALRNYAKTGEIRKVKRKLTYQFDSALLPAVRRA
Method in brief: as §1

ELK3 = target: T6, ELK3 (Homo sapiens, UniProt P41970 1-407)
T6 sequence: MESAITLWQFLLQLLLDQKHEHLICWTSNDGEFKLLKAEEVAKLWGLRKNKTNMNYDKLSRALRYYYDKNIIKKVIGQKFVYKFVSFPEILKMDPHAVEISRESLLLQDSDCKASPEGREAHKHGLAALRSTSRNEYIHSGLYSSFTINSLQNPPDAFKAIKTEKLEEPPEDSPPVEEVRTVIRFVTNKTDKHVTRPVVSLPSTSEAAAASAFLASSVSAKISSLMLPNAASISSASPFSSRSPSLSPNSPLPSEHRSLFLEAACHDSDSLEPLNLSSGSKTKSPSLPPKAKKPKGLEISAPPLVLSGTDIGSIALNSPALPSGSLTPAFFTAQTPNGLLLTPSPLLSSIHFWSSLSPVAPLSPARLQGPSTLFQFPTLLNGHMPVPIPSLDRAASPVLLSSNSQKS
Method in brief: as §1

Question: ATGCAC was tested. Which binding signal (FLI1) did it give?
Answer: Its binding signal is 1.28 fold enrichment (6-mer frequency, TF over GST control).

Question: And the binding signal (ELK1)?
Answer: Its binding signal is 1.33 fold enrichment (6-mer frequency, TF over GST control).

Question: And the binding signal (GABPA)?
Answer: Its binding signal is 1.33 fold enrichment (6-mer frequency, TF over GST control).

Question: What about the binding signal (ERG) of the same sequence?
Answer: Its binding signal is 1.2 fold enrichment (6-mer frequency, TF over GST control).

Question: What about the binding signal (ELF1) of the same sequence?
Answer: Its binding signal is 1.3 fold enrichment (6-mer frequency, TF over GST control).

Question: What about the binding signal (EHF) of the same sequence?
Answer: The binding signal was 1.21 fold enrichment (6-mer frequency, TF over GST control).

Question: And the binding signal (SPI1)?
Answer: The binding signal was 1.3 fold enrichment (6-mer frequency, TF over GST control).

Question: And the binding signal (SPIB)?
Answer: Its binding signal is 1.34 fold enrichment (6-mer frequency, TF over GST control).

Question: And the binding signal (ELK3)?
Answer: Its binding signal is 1.34 fold enrichment (6-mer frequency, TF over GST control).
